# About 90 (0.2%) of roughly 55,000 compounds were called active. No rule for the calls is given here. For the sample, actives were picked, then their nearest neighbours and some compounds at random.
# Assay: anaerobic choline-dependent bacterial growth inhibition – minimal medium, absorbance (AID 1963822)
# Conditions: Gram-negative bacterium anaerobic choline minimal medium
# [1] = measured here: choline growth z-score, timepoint 1, stronger effect = lower value
SMILES,z-score (stronger effect = lower value),z-score [1]
COc1cc(C2Nc3c(C)cc(C)cc3[C@H]3OCC[C@@H]23)cc(Br)c1OC (stereo partly drawn),0.49 (inactive),0.1
Cc1ccc(OCc2nc3c4ccccc4ncn3n2)cc1,0.29 (inactive),0.48
COc1ccc(CSc2nccc3c2ccn3CC(=O)NCc2ccc3c(c2)OCO3)cc1,1.77 (inactive),1.27
O=C(NCc1ccc(Cl)cc1)c1ccc(-n2nnc3cccnc32)cc1,0.42 (inactive),0.46
O=C(NCCc1cnc[nH]1)c1ccc(Cn2c(SCc3ccc(F)cc3)nc3cccnc32)cc1,-0.7 (inactive),-0.94
COc1ccc(NS(=O)(=O)c2cc(-c3nc(-c4ccccc4)no3)sc2C)cc1OC,0.43 (inactive),-0.06
Cn1c(=O)oc2cc(S(=O)(=O)N3CCC4(CC3)Nc3cc(F)ccc3-n3cccc34)ccc21,-0.55 (inactive),0.11
CCC(C(=O)Nc1ccccc1OC)n1nc(-c2ccccc2)ccc1=O (stereo not drawn),0.41 (inactive),-0.44
O=C1CN(Cc2ccccc2Cl)S(=O)(=O)c2ccccc2N1Cc1cccc(F)c1,0.04 (inactive),0.04
Cc1noc2c1C(c1ccc(Cl)cc1)C1=C(CC(c3ccc(O)cc3)CC1=O)N2 (stereo not drawn),-1.06 (inactive),0.58
C=CCn1c(=O)c(=O)n(Cc2ccc(C(=O)N3CCC(N4CCCCC4)CC3)cc2)c2ccccc21,0.52 (inactive),0.14
O=C(CC1CCCC1)N1CCN=C1N1CCCC1,-1.26 (inactive),-0.58
CCCN(C)S(=O)(=O)c1c(C)[nH]c(-c2nnc(C3CCC3)o2)c1C,0.79 (inactive),0.59
CCCC(=O)Nc1cccc(OCc2cc(=O)n3ccccc3n2)c1,0.39 (inactive),0.6
CCC(=O)Nc1nc2cc(NC(=O)Nc3cccc(Cl)c3)ccc2s1,0 (inactive),-0.84
COc1ccc(-c2cc(Oc3cccc(C(=O)NC4CCCCC4)c3)ncn2)cc1,1.55 (inactive),1.41
CCCC[C@H](C)C[C@H](O)/C=C/[C@@H]1[C@@H](CCCCCCC(=O)O)[C@@H](O)C[C@H]1O,0.5 (inactive),-0.78
O=C(CCc1nc(CSc2nnc(-c3ccccc3)o2)no1)Nc1ccc(F)c(Cl)c1,-0.29 (inactive),-0.24
COC(=O)c1cnc(N(C)C2CCCCC2)c2ccccc12,0.22 (inactive),-0.03
COc1cccc(-n2ccnc2SCc2nc(-c3ccccc3)no2)c1,0.5 (inactive),0.33
CCn1nc(C)c(CCN(C)C(=O)NCC2CCCO2)c1C (stereo not drawn),-1.05 (inactive),-1.68
COc1ccc(-n2nnc3c(N4CCN(C(=O)CC5CCCC5)CC4)ncnc32)cc1,-0.34 (inactive),0.31
CCOC(=O)c1cnc(SC(CC)C(=O)Nc2ccc(Br)cc2)nc1N (stereo not drawn),0.81 (inactive),0.87
COC(=O)C1=CN(C)S(=O)(=O)N=C1C,1.05 (inactive),0.71
CCC1Oc2cc(S(=O)(=O)N3CCCC(C(=O)N4CCc5ccccc54)C3)c(C)cc2NC1=O (stereo not drawn),0.06 (inactive),-0.03
COc1ccc(-c2cc3nc(C)cc(N4CCOCC4)n3n2)cc1OC,0.32 (inactive),-0.41
CC(C)C(=O)N1CCN(c2ccc(Nc3c4c(nc5nc(-c6ccccc6)nn35)CCCC4)cc2)CC1,-0.12 (inactive),0.82

SMILES,z-score (stronger effect = lower value),z-score [1]
CCOc1cc(-c2noc(CCCC(=O)Nc3cccnc3)n2)ccc1OC,-0.11 (inactive),-0.21
Cc1noc(-c2cccnc2N2CCN(C(c3ccccc3)c3ccccc3)CC2)n1,0.85 (inactive),0.28
Cc1ccc(C)c(Cn2cccc(S(=O)(=O)N3CCCC3)c2=O)c1,1.03 (inactive),0.96
Cn1c(=O)c2[nH]c(-c3ccncc3)nc2n(C)c1=O,-1.62 (inactive),-1.51
CCOc1ccc(CNC(=O)C2(NS(=O)(=O)c3cccc4cccnc34)CCCCC2)cc1,0.35 (inactive),0.16
COc1ccccc1N1CCN(c2ccc(=O)n(CC(=O)NCc3ccccn3)n2)CC1,-0.67 (inactive),-0.7
CC1CCN(CCCNC(=O)Cc2ccc(NC(=O)N3CCSc4ncccc43)cc2)CC1,1.04 (inactive),0.79
O=S(=O)(Cc1ccccc1)N1CCCC1c1ccc(Cl)cc1 (stereo not drawn),-0.27 (inactive),-0.13
COc1ccccc1CNc1ncc2nc(-c3ccccc3)oc2n1,-0.72 (inactive),-0.32
Cn1c(=O)n(C)c2cc(CNCC(O)c3ccccc3)ccc21 (stereo not drawn),-0.37 (inactive),-0.32
CCc1nc2ccccc2c(=O)n1Cc1noc(CN2C(=O)COc3ccccc32)n1,0.03 (inactive),0.5
CCCCCC(=O)CC[C@H]1[C@H](O)CC(=O)[C@@H]1C/C=C\CCCC(=O)O,0.71 (inactive),1.09
CS(=O)(=O)NC1CCN(C(=O)C2CCCC2)C1 (stereo not drawn),0.08 (inactive),0.92
CCCCC(=O)Nc1cc(N2CCn3c(nc4ccccc43)C2)ccc1C,-0.54 (inactive),0.09
Cn1c(=O)n(-c2ccc(F)cc2)c2nc(-c3cccc(F)c3)nc(C(N)=O)c21,-0.47 (inactive),0.68
COC(=O)CC1=CC(=O)N(CC(=O)Nc2ccc(C)cc2Br)c2ccccc2N1,0.27 (inactive),0.25
O=C1CN(C(=O)CSc2ccc(Cl)cc2)c2ccccc2N1,-2.07 (inactive),-0.23
O=C(O)C1Nc2ccc(Cl)cc2C2C=CCC12 (stereo not drawn),1.42 (inactive),2.01
COC(=O)c1cc(S(=O)(=O)N2CCCC2C(=O)N2CCc3ccccc32)cn1C (stereo not drawn),-0.38 (inactive),-0.18
CCCCC/C=C\C/C=C\CCCCCCCCCC(=O)O,-3.44 (active),-3.23
CN1CCN(S(=O)(=O)c2ccc3c(c2)C(C)(C)CN3CC(=O)N2CCCC2)CC1,1.07 (inactive),0.91
COc1cccc(C2Nc3ccc(Cl)cc3[C@H]3OCCC[C@@H]23)c1OC (stereo partly drawn),1.2 (inactive),2.03
COc1ccc(-c2nc(SCC(=O)Oc3ccc(C)cc3C)n3[nH]c(=O)cc3n2)cc1,-0.54 (inactive),-0.44
O=S(=O)(Nc1ccc(F)cc1)c1cc(-c2noc(C3CC3)n2)cs1,0.08 (inactive),-0.4
CN(CCCNC(=O)c1c2c(nc3ccccc13)C(=O)N(C1CCCCC1)C2)c1ccccc1,-0.07 (inactive),-1.59
Cc1cccc(C2C3=C(CC(c4ccccc4)CC3=O)Nc3onc(C)c32)c1 (stereo not drawn),1.84 (inactive),1.45
Cc1cn(C)c(CC(=O)NC2CCN(Cc3ccccc3)CC2)c1C(=O)O,-0.86 (inactive),0.19

SMILES,z-score (stronger effect = lower value),z-score [1]
O=C(CN1C(=O)CSc2ccc(S(=O)(=O)N3CCCC3)cc21)Nc1cccnc1,0.64 (inactive),0.19
COc1cc(OC)cc(C(=O)Nc2nc(CC(=O)Nc3ccc(OC)c(OC)c3)cs2)c1,-0.43 (inactive),-0.34
O=C(Cc1csc(NC(=O)Nc2ccc(Cl)cc2)n1)Nc1cccc(Cl)c1,-2.04 (active),-1.2
O=C(Cn1cccc1-c1nc(-c2ccc(Cl)cc2)cs1)NCc1ccc2c(c1)OCO2,0.32 (inactive),-0.44
CC(C)c1ccc(N2C(=O)c3cc4ccsc4n3CC2(C)C(=O)NC2CCCC2)cc1 (stereo not drawn),0.43 (inactive),0.35
Cc1ccc2c(c1)c1c(n2CC(O)CNCc2ccccc2)CCCC1 (stereo not drawn),-2.96 (active),-0.69
Cc1nc(-c2csc(S(=O)(=O)NCc3ccccc3Cl)c2)sc1C,-0.96 (inactive),-0.18
CC(C)c1nnc(-c2cc3ccccc3n2CC(=O)N(C(C)C)C(C)C)o1,-0.44 (inactive),0.05
CCOC(=O)CC1=CC(SCC(=O)c2cc(C)ccc2C)=Nc2ccccc2N1,0.16 (inactive),0.19
O=C(NC1CCCc2ccccc21)c1ccc(-c2cc(N3CCOCC3)ncn2)cc1 (stereo not drawn),0.49 (inactive),-1.29
O=C(NCCC1=CCCCC1)C1CCN(c2cc(-c3cccc(F)c3)ncn2)CC1,1.01 (inactive),0.77
O=C(c1cc2cc(Cl)ccc2[nH]1)N1CCCN(c2ccc(=O)n(-c3ccccc3)n2)CC1,-1.08 (inactive),-1.54
CCCCCCCC/C=C\CCCCCCCC(=O)OC[C@H](CO)OC(C)=O,0.47 (inactive),0.34
COc1ccc(OC)c(CNC(=O)C2CCCN(c3ncnc4c3oc3ccccc34)C2)c1 (stereo not drawn),-0.39 (inactive),-0.94
CCOc1ccc(N2CCCCn3c2nc2c3c(=O)n(CCC(C)C)c(=O)n2C)cc1,-0.58 (inactive),0.29
O=S(=O)(c1ccccc1F)N1CCN(c2ncnc3c2nnn3-c2ccccc2)CC1,1.03 (inactive),0.86
CCOc1ccc(N(Cc2nc3nc(C)cc(C)n3n2)C(=O)CC(C)C)cc1,-0.89 (inactive),-1.11
CCCCC[C@@](C)(O)/C=C/[C@H]1C=CC(=O)[C@@H]1C/C=C\CCCC(=O)O,-0.26 (inactive),0.66
O=C(NCCc1cscn1)[C@H]1CSCN1C(=O)c1ccccc1,0.46 (inactive),0.42
Cn1cc(CN2CCC(C(=O)N3CCCC3)CC2)c2cc(Cl)ccc21,-1.08 (inactive),-0.88
CC(=O)N1CCc2cc(N3CC(C(=O)N4CCC5(CC4)OCCO5)CC3=O)ccc21 (stereo not drawn),-1.2 (inactive),-0.84
Cc1ccc(-c2noc(CCn3nc(-c4ccc5c(c4)OCO5)ccc3=O)n2)cc1,1.77 (inactive),1.44
CCOc1ccc(NC(=O)Nc2ccc(-c3cc4cc(Cl)ccc4[nH]3)cc2)cc1,-0.97 (inactive),-1.43
CCCCC/C=C\CC1OC1CCCCCCCC(=O)O (stereo not drawn),-3.37 (active),-3.13
CN(CCc1noc(-c2ccccc2Cl)n1)S(=O)(=O)c1cccc2nsnc12,0.03 (inactive),-1.43

# Reference: PubChem BioAssay AID1963822 (ICCB-Longwood Screening Facility, Harvard Medical School, 2024)
